Assay [1] can be described thus: qHTS of pediatric cancer cell lines to identify multiple opportunities for drug repurposing: Primary screen for SK-N-MC cells (AID 1347093). Note: potency is the fitted concentration of half-maximal effect. Summed up: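 Metabolically active cells were quantified by ATP-dependent luminescence (CellTiter-Glo, 15 min at room temperature) following 48 h treatment. Cells had been plated at 500-1,000 per well and settled for 5 h beforehand.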

Assay [2] can be described thus: qHTS of pediatric cancer cell lines to identify multiple opportunities for drug repurposing: Primary screen for BT-37 cells (AID 1347094). Note: series mostly up to about 57 µM. Summed up:
(§1)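 Primary screen of approved and investigational compounds on cells in growth media at 37 degrees C, 5% CO2. MIPE set at 11-point and NPC set at 8-point dilutions; viability scored by ATP-based luminescence at 48 hours.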
(In general: qHTS replaces the single test concentration by a dilution series.)

Assay [3] in a line: qHTS of pediatric cancer cell lines to identify multiple opportunities for drug repurposing: Primary screen for NB-EBc1 cells (AID 1347095). In outline:
as §1

Assay [4] in a line: qHTS of pediatric cancer cell lines to identify multiple opportunities for drug repurposing: Primary screen for U-2 OS cells (AID 1347096). Note: nearly all actives have a fitted effect of over 50% in size. Summed up: (§2)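 Viability after 48 h compound treatment at 37C, 500-1,000 cells/well, read as ATP luminescence with CellTiter-Glo. Primary screens used 11-point (MIPE, 0.78 nM-46 µM) or 8-point (NPC, 0.59 nM-46 µM) final concentrations; follow-up screens used 11-point dilutions.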

Assay [5] can be described thus: qHTS of pediatric cancer cell lines to identify multiple opportunities for drug repurposing: Primary screen for Saos-2 cells (AID 1347097). Note: nearly all actives have a fitted effect of over 40% in size. Summed up: as §1
Assay [6] can be described thus: qHTS of pediatric cancer cell lines to identify multiple opportunities for drug repurposing: Primary screen for SK-N-SH cells (AID 1347098).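 Note: DMSO served as neutral control and bortezomib at 2.3 µM as positive control; nearly all actives have a fitted effect of over 65% in size.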 In outline: (§3)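 Cells (500-1,000/well) rested 5 h, then received compounds for 48 h; metabolically active cells were measured by CellTiter-Glo luminescence. Final concentrations spanned up to 46 µM (MIPE, 11-point) or 0.59 nM-46 µM (NPC, 8-point) in primary screens, 11-point in follow-ups.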

A short description of assay [7]: qHTS of pediatric cancer cell lines to identify multiple opportunities for drug repurposing: Primary screen for NB1643 cells (AID 1347099). Note: nearly all actives have a fitted effect of over 50% in size. In outline:
as §1

Assay [8] is described as follows: qHTS of pediatric cancer cell lines to identify multiple opportunities for drug repurposing: Primary screen for LAN-5 cells (AID 1347100). Summed up:
as §2

The nature of assay [9]: qHTS of pediatric cancer cell lines to identify multiple opportunities for drug repurposing: Primary screen for BT-12 cells (AID 1347101). Note: nearly all actives have a fitted effect of over 25% in size. Summed up: as §3
Assay [10] is described as follows: qHTS of pediatric cancer cell lines to identify multiple opportunities for drug repurposing: Primary screen for Rh18 cells (AID 1347102). Note: nearly all actives have a fitted effect of over 65% in size. Summed up: as §2

Records with an inconclusive call do not appear. Active and inactive are the calls of the source. Calls come from the whole dose curve; as a rule, active = well fitted curve in the direction sought with a large enough effect; inconclusive = small, poorly fitted or top-dose-only effect, or another doubt; inactive = no such curve, though single readings can be large; an effect the other way counts as inactive or inconclusive.

For the compound `O=C(CCCl)NCCc1ccccc1`, the Potency result in [1], in [2], in assay [3], in assay [4], in assay [5] and in assay [6] was “inactive” throughout. In addition, the Potency entry in assay [7], in assay [8], in assay [9] and in [10] was “inactive” each time.

As for `CC1c2ccccc2CN1NC(=O)c1ccc(Cl)c(S(N)(=O)=O)c1` (centres undefined), the Potency result in [1], in assay [2], in assay [3], in assay [4], in [5] and in [6] was “inactive” in each case. Also, the Potency entry in assay [7], in [8], in [9] and in [10] was “inactive” in each case.

With `Cc1cc(C(C)(C)C)c(O)c(C(C)(C)C)c1`, the Potency result in assay [1], in assay [2], in assay [3], in assay [4], in [5] and in assay [6] was “inactive” throughout. Moreover, the Potency entry in [7], in assay [8], in [9] and in assay [10] was “inactive” in each case.

With `CCCCN(CCCC)C(C(N)=O)c1ccc(OC)cc1` (centres undefined), the Potency result in [1], in assay [2], in assay [3], in [4], in assay [5] and in [6] was “inactive” each time. For the same compound, the Potency result in assay [7], in assay [8], in assay [9] and in [10] was “inactive” in each case.

Turning to `CC(CCc1ccc2c(c1)OCO2)NN` (centres undefined), the Potency result in [1], in [2], in [3], in [4], in assay [5] and in assay [6] was “inactive” in each case. In addition, the Potency result in assay [7], in assay [8], in [9] and in [10] was “inactive” in each case.

In the case of `NS(=O)(=O)c1cc(C(=O)NN2C[C@H]3[C@H]4CCC(C4)[C@H]3C2)ccc1Cl`, the Potency result in assay [1], in assay [2], in assay [3], in [4], in assay [5] and in [6] was “inactive” each time. Also, the Potency result in [7], in assay [8], in assay [9] and in assay [10] was “inactive” each time.

As to `CCn1ccc(NS(=O)(=O)c2ccc(N)cc2)nc1=O`, the Potency entry in assay [1], in assay [2], in [3], in assay [4], in assay [5] and in assay [6] was “inactive” throughout. The Potency entry in [7], in assay [8], in [9] and in assay [10] was “inactive” throughout.

`CC(=O)c1ccc(O)c(C(N)=O)c1`: the Potency entry in assay [1], in [2], in [3], in assay [4], in [5] and in assay [6] was “inactive” in each case. The Potency result in assay [7], in assay [8], in assay [9] and in [10] was “inactive” in each case.

In the case of `CC(=O)c1cc2ccccc2s1`, the Potency result in [1], in assay [2], in [3], in assay [4], in [5] and in [6] was “inactive” each time. For the same compound, the Potency result in [7], in assay [8], in assay [9] and in [10] was “inactive” throughout.

For `O=C(O)[C@H](O)[C@@H](O)[C@H](O[C@@H]1O[C@H](CO)[C@H](O)[C@H](O)[C@H]1O)[C@H](O)CO`, the Potency result in assay [1], in assay [2], in [3], in assay [4], in [5] and in [6] was “inactive” throughout. Moreover, the Potency entry in assay [7], in [8], in assay [9] and in [10] was “inactive” throughout.

In the case of `CC(NC(CCc1ccccc1)C(=O)O)C(=O)N1C(=O)N(C)CC1C(=O)O` (centres undefined), the Potency entry in [1], in [2], in [3], in [4], in [5] and in assay [6] was “inactive” throughout. The Potency entry in assay [7], in [8], in [9] and in assay [10] was “inactive” each time.

Turning to `Cn1c(=O)c2c(ncn2CC(=O)O)n(C)c1=O`, the Potency entry in [1], in assay [2], in assay [3], in [4], in assay [5] and in [6] was “inactive” each time. The Potency entry in [7], in assay [8], in [9] and in assay [10] was “inactive” each time.

Regarding `CCC(=O)Oc1ccc2c(c1)CC[C@@H]1[C@@H]2CC[C@@]2(C)[C@H]1C[C@@H](OC(=O)CC)[C@@H]2OC(=O)CC`, the Potency entry in assay [1], in assay [2], in [3], in [4], in assay [5] and in [6] was “inactive” throughout. In addition, the Potency entry in assay [7], in assay [8] and in assay [10] was “inactive” each time.

Regarding `CC(C)C[C@@H]1[C@H](c2ccccc2)OC(=O)N1CCCN1CCCCCC1`, the Potency result in [1], in assay [2], in assay [3], in [4], in assay [5] and in assay [6] was “inactive” throughout. The Potency result in assay [7], in assay [8] and in assay [10] was “inactive” each time.

Turning to `CN1N=C(C(N)=O)CCC1=O`, the Potency entry in [1], in assay [2], in assay [3], in [4], in assay [5] and in assay [6] was “inactive” in each case. Moreover, the Potency result in [7], in [8] and in [10] was “inactive” each time.

Turning to `CC[N+]1(CC)CCC(=C(c2ccccc2)c2ccccc2)C1C` (centres undefined), the Potency in [1] was 18.8 µM (active). The Potency entry in assay [2], in [3], in [4], in [5], in assay [6] and in assay [7] was “inactive” throughout. Further, the Potency entry in assay [8] and in [10] was “inactive” in each case.

As for `COc1ccc2c(c1)CCCC2=O`, the Potency entry in assay [1], in [2], in assay [3], in assay [4], in assay [5] and in [6] was “inactive” each time. Moreover, the Potency result in assay [7], in [9] and in assay [10] was “inactive” throughout.

In the case of `COc1ccccc1OCC1CNC(=O)O1` (centres undefined), the Potency result in [1], in [2], in [3], in [4], in assay [5] and in assay [6] was “inactive” throughout. Moreover, the Potency result in assay [7], in assay [9] and in [10] was “inactive” each time.

The record behind these values is PubChem BioAssay (NCATS).
